Source: PubChem BioAssay AID463173 (ICCB-Longwood Screening Facility, Harvard Medical School, 2010)
Among all 52,000 compounds or so, about 1,700 (3.3%) were called active. Rule as the data show it: active = survival mostly below about 52% (no sharp cut-off); inactive = mostly above about 56%. The list comes from a sample in which actives are over-represented; it also holds similar structures and randomly drawn compounds.

The compounds below were run on Wild type (assay: S. aureus survival, RN4220 and DeltatarO strains – OD600, teichoic acid synthesis inhibitors, primary screen (AID 463173)). Conditions: S. aureus RN4220 wild type/DeltatarO growth, OD600, 18 h, stronger effect = lower value, screened at 18.75 µg/mL (by protocol).
For Cc1ccc(-c2nc(S(=O)(=O)c3ccc(C)cc3)c(N3CCN(c4ccccc4)CC3)o2)cc1, the survival was 104% (inactive).
For COc1cc(OC)cc(C(=O)Nc2ccccc2-c2nc3ccccc3s2)c1, the survival was 41% (inactive).
In the case of O=C(NCCc1ccccc1)c1ccc2c(c1)CCN2S(=O)(=O)c1ccc(Cl)cc1, the survival is reported as 114% (inactive).
In the case of Cc1cccc(C(=O)Nc2sc3c(c2C(=O)O)CCCC3)c1, the survival is reported as 40% (inactive).
With Cc1cn(C)c(CC(=O)NCc2ccccc2)c1C(=O)O the survival was 80% (inactive).
With Cc1ccc(NC(=O)Cn2c(=O)ccc3cc(S(=O)(=O)N4CCCC4)ccc32)cc1C the survival was 88% (inactive).
COc1cccc(Cn2c(=O)n(-c3cccc(Cl)c3C)c(=O)c3c4c(sc32)CN(C(C)=O)CC4)c1 was tested, and the survival was 75% (inactive).
For CC1=C(C(=O)Nc2cccc(C(F)(F)F)c2)C2(CCCCC2)OC1=O, the survival was 88% (inactive).
For COc1ccccc1OC(C)C(=O)N1CCN(CCc2ccccn2)CC1 (stereo unspecified), the survival was 82% (inactive).
For O=C(NCCCN1CCN(c2ccc(F)cc2)CC1)c1cc2c(s1)-c1ccccc1OC2, the survival was 62% (inactive).
With Cc1ccc(Cn2cnc3nc4c(cc3c2=O)CC(C)CC4)cc1 (stereo unspecified) the survival was -3% (active).
Cc1ccc(NC(=O)Cn2c(=O)n(Cc3nc(-c4ccccc4)no3)c(=O)c3cc4c(cc32)OCO4)cc1F was tested, and the survival was 89% (inactive).
In the case of CCOC(=O)c1nnn(C(CC)C(=O)Nc2ccc(F)cc2)c1C(=O)OCC (stereo unspecified), the survival is reported as 99% (inactive).
In the case of COC(=O)c1ccccc1NC(=O)C1=C(C)C(=O)OC12CCC(C)CC2 (stereo unspecified), the survival is reported as -6% (active).
O=C(CCc1nnc2n(Cc3ccccc3Cl)c(=O)c3ccccc3n12)Nc1ccc(F)c(F)c1 was tested, and the survival was 89% (inactive).
In the case of COc1cccc(-c2cc(C(=O)NCc3ccc(F)cc3)no2)c1, the survival is reported as 71% (inactive).
For Cc1ccc(NC(=O)CSc2nnc(C)n3c2cc2sccc23)c(C)c1, the survival was 84% (inactive).
In the case of CC(=O)c1ccc(NC(=O)C2CCN(S(=O)(=O)c3ccc4c(c3)CCCN4C(=O)C3CCC3)CC2)cc1, the survival is reported as 74% (inactive).
COc1cc(-c2ccno2)ccc1S(=O)(=O)N1CCN(c2ccccc2)CC1 was tested, and the survival was 71% (inactive).
In the case of Cc1ccccc1OCCn1cc(C(=O)C2CCCCC2)c2ccccc21, the survival is reported as 124% (inactive).
With Cc1ccc(NC(=O)CN2CCSc3ccc(S(=O)(=O)N4CCCC4)cc32)cc1 the survival was 98% (inactive).
In the case of Cc1cccc(Cn2c(COc3ccc(Cl)cc3)nc3ccccc32)c1, the survival is reported as 61% (inactive).
Cc1ccc(-c2nnc3ccccc3c2C(=O)Nc2cccc(C(F)(F)F)c2)cc1 was tested, and the survival was 120% (inactive).
With COc1cccc(-c2nnc(SCC(=O)N3c4ccccc4Sc4ccccc43)o2)c1 the survival was 11% (active).
With O=C(C1CCN(c2ncnc3c2nc2n3CCCCC2)CC1)N1CCN(c2ccc(F)cc2)CC1 the survival was -3% (active).
In the case of CCN1CCN(c2cc(C)c3cc(NC(=O)c4cccc(Cl)c4)ccc3n2)CC1, the survival is reported as 57% (inactive).
With Cc1ccccc1CNS(=O)(=O)c1csc(C(N)=O)c1 the survival was 128% (inactive).
With COC(=O)C1CCCc2c1[nH]c1ccc(Cl)cc21 (stereo unspecified) the survival was 142% (inactive).
For Cc1ccc2c(c1)N(C(=O)N1CCC(C(=O)Nc3cccc(F)c3)CC1)CCO2, the survival was 70% (inactive).
For Cc1ccc(OCc2nc(C#N)c(NCCc3ccccc3)o2)cc1, the survival was -1% (active).
CCOC(=O)c1c(S(=O)(=O)N2CCC(C(=O)Nc3cccc(C#N)c3)CC2)c(C)n(C)c1C was tested, and the survival was 115% (inactive).
In the case of COc1ccc(C(CC(=O)Nc2cc(OC)c(OC)c(OC)c2)N2Cc3ccccc3C2=O)cc1 (stereo unspecified), the survival is reported as 65% (inactive).
COc1ccc(-c2cc(C(F)(F)F)nc(SCC(=O)N(C)Cc3ccccc3)n2)cc1 was tested, and the survival was -1% (active).
With CC(C)C(=O)Nc1ccccc1C(=O)OCc1cc(=O)n2nc(C3CC3)sc2n1 the survival was 100% (inactive).
With CN(C)S(=O)(=O)Nc1ccc(-c2cn3ccsc3n2)cc1 the survival was 14% (active).
COCCNc1ccc2cc(S(=O)(=O)N3CCCCC3)ccc2n1 was tested, and the survival was 56% (inactive).
In the case of CCn1nc(C)c2c(-c3ccccc3)cc(=O)n(C(C)C(=O)Nc3ccc(OC)c(OC)c3)c21 (stereo unspecified), the survival is reported as 59% (inactive).
In the case of Cc1nc2c(C(=O)NCCc3ccc(Cl)cc3)cnn2c(C)c1Cc1c(F)cccc1Cl, the survival is reported as 59% (inactive).
For CC(=O)Nc1ccc(NC(=O)c2ccc3c(c2)NC(=O)c2ccccc2S3)cc1, the survival was 138% (inactive).
For CCOc1ccc(CNC(=O)c2ccc3c(c2)nc2n3CCC(C)C2)cc1OC (stereo unspecified), the survival was 73% (inactive).
In the case of Cc1cccc(NC(=O)NCCn2c(=O)oc3ccc(C)cc32)c1, the survival is reported as 88% (inactive).
In the case of CC(C)Cn1c(N2CCN(C(=O)Nc3ccc(Cl)cc3)CC2)nc2ccccc21, the survival is reported as 99% (inactive).
With CC1CCCCN1c1nc(-c2ccc(C(C)(C)C)cc2)nc2ccccc12 (stereo unspecified) the survival was 1% (active).
For CCCCN(C(=O)CCn1c(=O)oc2ccccc21)c1ccccc1, the survival was 71% (inactive).
In the case of CCCOc1ccc(CNC(=O)Cn2cc3c(n2)-c2c(oc(C(=O)N4CCOCC4)c2C)CC3)cc1, the survival is reported as 96% (inactive).
Cc1nn(-c2ccccc2)c(OC(=O)C(C)(C)C)c1Sc1ccccc1 was tested, and the survival was 51% (inactive).
COc1ccccc1N1CCN(CCC(=O)Nc2cccc(F)c2)CC1 was tested, and the survival was 76% (inactive).
With COc1ccc(/C=C/C(=O)Nc2ccc3nc4c(c(Nc5ccccc5OC)c3c2)CCCC4)cc1 the survival was 93% (inactive).
In the case of O=C(c1ccccc1)C(C(=O)N1CCCCC1)n1ccccc1=O (stereo unspecified), the survival is reported as 113% (inactive).
With CC1=C(C(=O)Nc2ccccc2)C(c2cccn2C)n2ncnc2N1 (stereo unspecified) the survival was 76% (inactive).
In the case of Clc1ccc(NCc2nc3ccccc3n2CCOc2ccccc2)cc1, the survival is reported as 74% (inactive).
With c1ccc2c(c1)ncn2-c1ncnc2sc3c(c12)CCCC3 the survival was 107% (inactive).
With Cc1noc(C)c1S(=O)(=O)N(CC(=O)NCc1ccccc1Cl)c1ccc(C(C)C)cc1 the survival was 82% (inactive).
With Cc1ccccc1NC(=O)CC1COc2ccccc2O1 (stereo unspecified) the survival was 111% (inactive).
With Cc1cccc(CSc2nc3c(c(=O)[nH]2)CCC3)c1 the survival was 78% (inactive).
COc1ccc(NC(=O)CSc2nc(-c3ccc(OC)cc3)[nH]c2-c2ccc(OC)cc2)cc1 was tested, and the survival was 76% (inactive).
In the case of Cc1cccc(CNC(=O)CCCN2C(=O)CCn3nc(-c4cn(C)c5ccccc45)cc32)c1, the survival is reported as -6% (active).
In the case of COc1ccccc1CCNC(=O)c1cc2c(=O)n3cccc(C)c3nc2n1C, the survival is reported as 85% (inactive).
CCc1nc(C)cn1S(=O)(=O)c1ccc(Cl)c(Cl)c1OC was tested, and the survival was 77% (inactive).
With CCCN1C(=O)CN(C2CCCCCC2)C(=O)C1c1ccc(OCC)c(OC)c1 (stereo unspecified) the survival was 120% (inactive).
In the case of Cc1ccc(S(=O)(=O)N2CCC(C(=O)NCc3ccccc3Cl)CC2)cc1, the survival is reported as 64% (inactive).
Cc1ccc(CCNC(=O)CCSCc2ccccc2Cl)cc1 was tested, and the survival was -3% (active).
COc1ccc(CNc2nc3c(-c4cccc(F)c4)nnn3c3ccccc23)cc1 was tested, and the survival was 86% (inactive).
With Cc1ccc(-c2nn(CCC(N)=O)c(=O)c3ccccc23)cc1 the survival was 65% (inactive).
In the case of COc1cccc(-c2nc(CS(=O)(=O)CC(=O)NCc3cccc(Cl)c3)c(C)o2)c1, the survival is reported as 82% (inactive).
For Cc1cccc(NC(=O)CSc2nnc(C)c(=O)[nH]2)c1, the survival was 101% (inactive).
CCc1cccc(C)c1NC(=O)C(CC)Sc1nncn2c1cc1occc12 (stereo unspecified) was tested, and the survival was 78% (inactive).
With COc1ccccc1NC(=O)c1ccc(COc2ccc(C)c(C)c2)o1 the survival was 0% (active).
For CCc1ccc(Nc2nnc(-c3cc4cc(OC)ccc4oc3=O)s2)cc1, the survival was 138% (inactive).
For N#C/C(=C/c1ccc(O)cc1)c1nc(-c2ccc(-c3ccccc3)cc2)cs1, the survival was 0% (active).
In the case of CCn1c(=O)c2cc(C(=O)NCCCN3CCN(C)CC3)sc2c2ccccc21, the survival is reported as 124% (inactive).
With CCCCN1CC(c2nc3ccccc3n2CCCCOc2c(C)cccc2C)CC1=O (stereo unspecified) the survival was 61% (inactive).
For CC(C)CCNC(=O)c1ccc2c(c1)N(C)C(=O)c1ccccc1S2, the survival was -6% (active).
Cc1ccc(CN2CCC(CNC(=O)Nc3ccc(Cl)cc3)C2)cc1 (stereo unspecified) was tested, and the survival was 53% (inactive).
With Cc1nc2ccccn2c(=O)c1NC(=O)c1ccc(F)c(F)c1 the survival was 80% (inactive).
Cc1c(Cl)cccc1-c1ccc(/C=C(\C#N)c2nc3ccccc3[nH]2)o1 was tested, and the survival was 8% (active).
With O=c1[nH]c2ccc(N=Cc3ccccc3C(F)(F)F)cc2[nH]1 the survival was 116% (inactive).
Cc1ccc(C(=O)/C=C/c2cn(CC(O)CN3CCCCCC3)c3ccccc23)cc1 (stereo unspecified) was tested, and the survival was 28% (active).
With COc1ccc(OC)c(NC(=O)c2cc3c(=O)oc4ccccc4c3s2)c1 the survival was 103% (inactive).
For CCn1c2ccccc2c2cc(CN3CCN(Cc4ccccc4C)CC3)ccc21, the survival was -1% (active).
In the case of COc1cccc(CNC(=O)Cn2c(=O)nc(-c3ccccc3F)c3cc(Cl)ccc32)c1, the survival is reported as 82% (inactive).
In the case of CCCCN(CC)CCCNC(=O)c1ccc2c(c1)NC(=O)CN2C, the survival is reported as 57% (inactive).
Cc1ccccc1Nc1c(-c2ccc(Cl)s2)nc2cccc(C)n12 was tested, and the survival was 80% (inactive).
For Cc1cn2c(=O)cc(COc3ccc(NC(=O)c4cccc(F)c4)cc3)nc2s1, the survival was 122% (inactive).
For COC(=O)c1ccccc1NC(=O)NCCc1c(C)nn(C)c1C, the survival was 82% (inactive).
COc1ccccc1Cc1nc2ccccc2nc1SCC(=O)N1CCc2ccccc21 was tested, and the survival was 49% (inactive).
